Our source for the outcome and AC50 values is PubChem BioAssay (EPA / NIEHS).

Assay [1] concerns the target Transcription factor E2F1 (Homo sapiens) (UniProt Q01094). Description: ATG_E2F_CIS: Attagene CIS-FACTORIAL HepG2 Assay for human E2F Transcription Factor 1 (AID 2282935). The following applies: HepG2 Attagene cis-reporter, E2F reporter RNA transcripts; actives raise or lower the signal. Summed up: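 Transient MRTU transfection of HepG2; 24 h compound exposure; RNA → oligo(dT) RT → PCR → FAM label → HpaI cut → CE fluorescence. Gain/loss of signal fit against DMSO.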

Assay [2] can be described thus: ATG_E_Box_CIS: Attagene CIS-FACTORIAL HepG2 Assay for human Enhancer Box (E-box) (AID 2282936). The following applies: HepG2 E-box cis-reporter transcription, actives raise or lower the signal. Summed up: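 Transiently transfected HepG2, endogenous TF-driven reporters, 24 h dosing. Readout: RT-PCR plus capillary electrophoresis of fluorescent reporter fragments. Gain or loss of signal fitted bidirectionally against DMSO baseline.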

Assay [3] is described as follows: ATG_M_61_CIS: Attagene CIS-FACTORIAL HepG2 Assay for M61 Transcription Factor (Internal Marker) (AID 2282937). The following applies: HepG2 Attagene CIS-FACTORIAL M61 internal marker reporter; actives raise or lower the signal. Summed up:
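Human liver HepG2, transient MRTU transfection (cis promoter elements), 24 h compound. Total RNA → oligo(dT) RT → PCR → FAM label → HpaI → CE. Internal background marker; bidirectional fitting, DMSO = baseline.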

A short description of assay [4]: ATG_EGR_CIS: Attagene CIS-FACTORIAL HepG2 Assay for human Early Growth Response 1 (EGR1) (AID 2282938). The following applies: HepG2 Attagene CIS-FACTORIAL EGR reporter mRNA; actives raise or lower the signal. Summed up:
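Transient transfection of human HepG2 with multiple cis-regulated reporter units, chemical exposure 24 h, total RNA isolated. Reverse transcription, PCR, fluorescent labelling and capillary electrophoresis quantify reporter transcripts; activity fitted bidirectionally against DMSO.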

Assay [5] can be described thus: ATG_M_19_CIS: Attagene CIS-FACTORIAL HepG2 Assay for M19 Transcription Factor (Internal Marker) (AID 2282939). The following applies: HepG2 Attagene CIS-FACTORIAL M19 internal marker reporter; actives raise or lower the signal. Summed up: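 HepG2, MRTU transient transfection, 24 h dosing. Total RNA → RT-PCR → 6-FAM primer extension → HpaI digest → CE fluorescence. Bidirectional curve fit, DMSO negative control.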

Assay [6] in a line: ATG_ERE_CIS: Attagene CIS-FACTORIAL HepG2 Assay for Estrogen Response Element (ERE) (AID 2282940). The following applies: HepG2 ERE cis-reporter, Attagene RNA transcript; actives raise or lower the signal. Summed up:
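After a 24 h chemical treatment, RNA from reporter-transfected HepG2 cells is reverse-transcribed, PCR-amplified and fluorescently labelled. Fragments separated by capillary electrophoresis give reporter signal; DMSO serves as negative control.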

Assay [7] is described as follows: ATG_Ets_CIS: Attagene CIS-FACTORIAL HepG2 Assay for human Erythroblast Transformation Specific (ETS) (AID 2282941). The following applies: HepG2 ETS cis-reporter transcription, actives raise or lower the signal. Summed up: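 RT-PCR/capillary electrophoresis fluorescence read-out of reporter mRNA; HepG2 transient multi-reporter transfection; 24 h compound exposure; gain or loss of signal fitted bidirectionally relative to DMSO.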

The target in assay [8] is Hepatocyte nuclear factor 3-beta (Homo sapiens) (UniProt Q9Y261). Briefly: ATG_FoxA2_CIS: Attagene CIS-FACTORIAL HepG2 Assay for human Forkhead box A2 (FOXA2) (AID 2282942). The following applies: HepG2 cis-reporter transcription factor activity, 24 h; actives raise or lower the signal. Summed up: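 Transient MRTU transfection of HepG2 liver cells; 24 h treatment; total RNA → oligo(dT) RT → PCR → FAM primer extension → HpaI cut → CE. Bidirectional fit vs DMSO.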
Hepatocyte nuclear factor 3-beta (Homo sapiens), sequence (Q9Y261 whole entry, looked up): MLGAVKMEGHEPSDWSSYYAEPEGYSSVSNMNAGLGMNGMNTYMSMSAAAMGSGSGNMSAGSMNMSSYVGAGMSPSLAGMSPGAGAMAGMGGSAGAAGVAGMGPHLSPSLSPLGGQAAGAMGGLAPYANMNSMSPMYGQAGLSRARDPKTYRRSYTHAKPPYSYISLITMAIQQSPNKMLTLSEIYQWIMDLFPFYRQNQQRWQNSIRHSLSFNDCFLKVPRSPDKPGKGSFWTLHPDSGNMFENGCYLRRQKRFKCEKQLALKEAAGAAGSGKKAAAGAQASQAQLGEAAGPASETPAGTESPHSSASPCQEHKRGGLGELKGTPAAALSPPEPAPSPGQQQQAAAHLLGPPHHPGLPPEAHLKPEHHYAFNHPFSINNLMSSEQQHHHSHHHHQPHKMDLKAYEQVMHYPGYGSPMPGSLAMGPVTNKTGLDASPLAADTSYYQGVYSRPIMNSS

Assay [9] can be described thus: ATG_FoxO_CIS: Attagene CIS-FACTORIAL HepG2 Assay for human Forkhead box O (FoxO) (AID 2282943). The following applies: HepG2 Attagene cis-reporter, FoxO element, mRNA; actives raise or lower the signal. Summed up:
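HepG2 cells transiently transfected with cis-element-driven reporter units report endogenous FoxO activity. After 24 h chemical exposure, reporter mRNA quantified by RT-PCR, fluorescent labeling, HpaI digestion and capillary electrophoresis; bidirectional fit versus DMSO.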

Assay [10] can be described thus: ATG_GATA_CIS: Attagene CIS-FACTORIAL HepG2 Assay for human GATA Binding Protein (AID 2282944). The following applies: HepG2 GATA cis-element reporter, Attagene multiplex mRNA; actives raise or lower the signal. Summed up: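 Cells: HepG2, transiently transfected with cis-regulated reporter transcription units. Exposure: 24 h. Detection: RT-PCR plus capillary electrophoresis of FAM-labeled fragments. Analysis: bidirectional, DMSO as baseline.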

Assay [11] is described as follows: ATG_GLI_CIS: Attagene CIS-FACTORIAL HepG2 Assay for human Zinc Finger Protein GLI1 (AID 2282945). The following applies: HepG2, Attagene cis-factorial reporter mRNA, GLI element; actives raise or lower the signal. Summed up: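 Transiently transfected HepG2 cells report endogenous transcription factor activity via cis-element-driven reporter units. After 24 h compound exposure, reporter mRNA was measured by RT-PCR with capillary electrophoresis; bidirectional fitting against DMSO baseline.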

In assay [12] the target is Bile acid receptor (Homo sapiens) (UniProt Q96RI1). Description: ATG_IR1_CIS: Attagene CIS-FACTORIAL HepG2 Assay for human Nuclear Receptor Subfamily 1 Group H Member 4 (NR1H4), IR1 submotif (AID 2282946). The following applies: IR1 reporter transcription, actives raise or lower the signal. Summed up:
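Fluorescence of capillary-separated, HpaI-digested RT-PCR reporter products gave IR1-element mRNA induction in HepG2 cells 24 h after dosing. Endogenous transcription factors drove the cis-regulated reporters; activity was fitted bidirectionally against DMSO.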

The nature of assay [13]: ATG_GRE_CIS: Attagene CIS-FACTORIAL HepG2 Assay for human Glucocorticoid Response Elements (GRE) (AID 2282947). The following applies: HepG2 GRE cis-reporter, Attagene multiplex mRNA; actives raise or lower the signal. Summed up:
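Read-out: fluorescent reporter-transcript fragments separated by capillary electrophoresis after RT-PCR. Transiently transfected HepG2 cells carrying cis-element-driven reporter units were dosed for 24 h; gain or loss of signal fitted against DMSO control.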

The nature of assay [14]: ATG_ISRE_CIS: Attagene CIS-FACTORIAL HepG2 Assay for human Interferon Regulatory Factor 1 (IRF1) binding to an Interferon-Stimulated Response Element (ISRE) (AID 2282948). The following applies: HepG2 ISRE cis-reporter (Attagene), mRNA transcription readout; actives raise or lower the signal. Summed up:
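Read-out: fluorescent RT-PCR products resolved by capillary electrophoresis, reporting endogenous transcription factor activity via ISRE-driven reporter mRNA in transfected HepG2 cells dosed for 24 h; gain or loss fitted relative to DMSO.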

Assay [15] is described as follows: ATG_M_32_CIS: Attagene CIS-FACTORIAL HepG2 Assay for M32 Transcription Factor (Internal Marker) (AID 2282949).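 Note: background control marker of the multiplexed CIS panel rather than a real target.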 The following applies: HepG2 Attagene cis-factorial M32 reporter, mRNA; actives raise or lower the signal. Summed up:
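Using DMSO as baseline, bidirectional curve fits were applied to reporter mRNA signals. These came from transiently transfected HepG2 cells exposed for 24 h, with RNA analysed by RT-PCR, FAM primer extension, HpaI digestion and CE.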

Assay [16] is described as follows: ATG_M_06_CIS: Attagene CIS-FACTORIAL HepG2 Assay for M06 Transcription Factor (Internal Marker) (AID 2282950). The following applies: HepG2 Attagene CIS-FACTORIAL M06 internal marker reporter; actives raise or lower the signal. Summed up:
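Measured 24 h post-dosing in transiently transfected HepG2 cells, this internal-marker endpoint reports reporter mRNA via RT-PCR with fluorescent primer extension and capillary electrophoresis. DMSO served as negative control and baseline for bidirectional fitting.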

The target of assay [17] is Hypoxia-inducible factor 1-alpha (Homo sapiens) (UniProt Q16665). Description: ATG_HIF1a_CIS: Attagene CIS-FACTORIAL HepG2 Assay for human Hypoxia Inducible Factor 1 (HIF1A) (AID 2282951). The following applies: HepG2 Attagene cis-factorial HIF1a reporter transcription; actives raise or lower the signal. Summed up:
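Transient MRTU transfection of human HepG2 liver cells, 24 h compound treatment, then total RNA isolation, oligo(dT) reverse transcription, PCR amplification, fluorescent labelling and capillary electrophoresis of reporter fragments. Gain or loss relative to DMSO.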

Assay [18] deals with Hepatocyte nuclear factor 6 (Homo sapiens) (UniProt Q9UBC0). Description: ATG_HNF6_CIS: Attagene CIS-FACTORIAL HepG2 Assay for human Hepatocyte Nuclear Factor 6 (HNF6) (AID 2282952). The following applies: HepG2 Attagene cis-factorial HNF6 reporter transcription; actives raise or lower the signal. Summed up: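 Readout: fluorescent reporter-transcript fragments resolved by capillary electrophoresis after RT-PCR, reflecting endogenous factor activity in transfected HepG2. Exposure 24 h. Gain or loss of signal fitted bidirectionally against DMSO.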
Hepatocyte nuclear factor 6 (Homo sapiens), sequence (Q9UBC0 whole entry, looked up, the tested form may be a part): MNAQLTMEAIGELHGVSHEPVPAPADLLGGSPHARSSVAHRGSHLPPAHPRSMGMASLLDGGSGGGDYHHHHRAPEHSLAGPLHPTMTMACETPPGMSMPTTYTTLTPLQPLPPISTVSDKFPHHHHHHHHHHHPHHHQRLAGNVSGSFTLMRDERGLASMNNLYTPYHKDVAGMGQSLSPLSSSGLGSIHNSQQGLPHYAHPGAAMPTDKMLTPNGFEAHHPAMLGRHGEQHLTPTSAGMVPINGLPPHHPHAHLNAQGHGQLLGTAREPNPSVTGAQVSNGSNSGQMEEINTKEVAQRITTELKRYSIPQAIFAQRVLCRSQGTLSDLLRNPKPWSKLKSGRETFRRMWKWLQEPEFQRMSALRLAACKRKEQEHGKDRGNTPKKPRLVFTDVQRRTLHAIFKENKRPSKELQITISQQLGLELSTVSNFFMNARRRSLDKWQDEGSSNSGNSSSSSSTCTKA

Assay [19] concerns the target Heat shock factor protein 1 (Homo sapiens) (UniProt Q00613). Briefly: ATG_HSE_CIS: Attagene CIS-FACTORIAL HepG2 Assay for human Heat Shock Transcription Factor 1 (HSE) (AID 2282953). The following applies: HepG2 HSE cis-reporter, Attagene RNA transcription; actives raise or lower the signal. Summed up: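 Reporter mRNA induction in HepG2 is measured 24 h after dosing, using transiently transfected multiplexed cis-regulated reporter units. Signal comes from capillary electrophoresis of labelled RT-PCR products, with DMSO as negative control.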

Assay [20] is described as follows: ATG_MRE_CIS: Attagene CIS-FACTORIAL HepG2 Assay for human Metal Responsive Element (MRE) (AID 2282954). The following applies: HepG2 MRE cis-reporter transcription, Attagene multiplex; actives raise or lower the signal. Summed up:
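RT-PCR/capillary electrophoresis readout of reporter mRNA, 24 h post-dosing, in HepG2 cells transfected with multiplexed cis-regulated reporter constructs. Gain or loss of signal fitted bidirectionally against DMSO baseline.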

Molecules are shown by their SMILES. Calls of active or inactive are those of the source. Rule for the calls: active = hit-call score of the fitted dose curve at least 0.9, where 1 is the maximum; inactive = score below 0.9.

The AC50 is the midpoint of the concentration-response curve, whichever way the signal moves.

Bile acid receptor (Homo sapiens), sequence (Q96RI1 whole entry, looked up): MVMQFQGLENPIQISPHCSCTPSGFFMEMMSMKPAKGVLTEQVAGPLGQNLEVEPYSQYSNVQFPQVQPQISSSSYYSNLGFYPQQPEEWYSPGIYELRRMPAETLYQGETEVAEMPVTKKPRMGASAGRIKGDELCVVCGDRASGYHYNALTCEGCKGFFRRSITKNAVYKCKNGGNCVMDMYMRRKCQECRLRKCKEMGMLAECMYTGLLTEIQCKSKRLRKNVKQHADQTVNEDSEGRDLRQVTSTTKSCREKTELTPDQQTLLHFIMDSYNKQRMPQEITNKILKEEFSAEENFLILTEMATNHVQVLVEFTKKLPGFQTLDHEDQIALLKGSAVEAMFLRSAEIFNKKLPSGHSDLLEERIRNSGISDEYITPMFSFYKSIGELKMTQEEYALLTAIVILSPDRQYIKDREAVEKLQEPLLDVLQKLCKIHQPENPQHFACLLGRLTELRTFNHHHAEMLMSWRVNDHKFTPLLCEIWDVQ
Hypoxia-inducible factor 1-alpha (Homo sapiens), sequence (Q16665 whole entry, looked up, the tested form may be a part): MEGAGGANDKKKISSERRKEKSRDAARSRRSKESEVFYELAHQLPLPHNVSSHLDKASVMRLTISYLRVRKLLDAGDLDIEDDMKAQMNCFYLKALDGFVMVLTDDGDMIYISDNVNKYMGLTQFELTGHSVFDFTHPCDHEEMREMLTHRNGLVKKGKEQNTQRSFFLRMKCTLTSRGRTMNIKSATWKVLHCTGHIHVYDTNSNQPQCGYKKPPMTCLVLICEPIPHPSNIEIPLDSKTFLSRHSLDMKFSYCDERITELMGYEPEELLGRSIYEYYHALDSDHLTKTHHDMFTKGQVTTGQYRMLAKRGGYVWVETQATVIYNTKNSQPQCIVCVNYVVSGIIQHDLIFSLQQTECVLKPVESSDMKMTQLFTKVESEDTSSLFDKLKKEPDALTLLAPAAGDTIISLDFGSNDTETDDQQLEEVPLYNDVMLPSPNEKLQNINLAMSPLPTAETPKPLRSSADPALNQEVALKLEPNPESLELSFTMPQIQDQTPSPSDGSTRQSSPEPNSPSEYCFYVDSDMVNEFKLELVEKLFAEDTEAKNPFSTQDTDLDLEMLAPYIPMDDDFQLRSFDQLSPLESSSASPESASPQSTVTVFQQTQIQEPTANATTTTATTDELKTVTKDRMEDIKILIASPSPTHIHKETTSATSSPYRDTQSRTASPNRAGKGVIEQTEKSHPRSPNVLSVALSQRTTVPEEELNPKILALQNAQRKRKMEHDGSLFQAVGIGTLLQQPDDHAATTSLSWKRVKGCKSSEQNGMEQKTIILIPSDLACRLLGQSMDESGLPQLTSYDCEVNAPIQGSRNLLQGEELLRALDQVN
Heat shock factor protein 1 (Homo sapiens), sequence (Q00613 whole entry, looked up): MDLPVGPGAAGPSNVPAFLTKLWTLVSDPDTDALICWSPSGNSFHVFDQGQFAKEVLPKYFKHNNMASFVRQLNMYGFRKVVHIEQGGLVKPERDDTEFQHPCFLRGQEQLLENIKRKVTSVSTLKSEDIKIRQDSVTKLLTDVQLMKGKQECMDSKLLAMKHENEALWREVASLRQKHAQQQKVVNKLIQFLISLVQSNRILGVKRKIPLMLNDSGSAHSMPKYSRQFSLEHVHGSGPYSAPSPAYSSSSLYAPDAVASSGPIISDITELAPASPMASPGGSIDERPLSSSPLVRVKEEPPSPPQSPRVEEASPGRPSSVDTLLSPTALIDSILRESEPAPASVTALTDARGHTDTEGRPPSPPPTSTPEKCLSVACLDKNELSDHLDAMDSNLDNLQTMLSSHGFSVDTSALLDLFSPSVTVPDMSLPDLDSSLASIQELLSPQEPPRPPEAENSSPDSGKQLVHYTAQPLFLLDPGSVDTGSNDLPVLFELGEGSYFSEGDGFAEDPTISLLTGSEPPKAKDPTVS
Transcription factor E2F1 (Homo sapiens), sequence (Q01094 whole entry, looked up): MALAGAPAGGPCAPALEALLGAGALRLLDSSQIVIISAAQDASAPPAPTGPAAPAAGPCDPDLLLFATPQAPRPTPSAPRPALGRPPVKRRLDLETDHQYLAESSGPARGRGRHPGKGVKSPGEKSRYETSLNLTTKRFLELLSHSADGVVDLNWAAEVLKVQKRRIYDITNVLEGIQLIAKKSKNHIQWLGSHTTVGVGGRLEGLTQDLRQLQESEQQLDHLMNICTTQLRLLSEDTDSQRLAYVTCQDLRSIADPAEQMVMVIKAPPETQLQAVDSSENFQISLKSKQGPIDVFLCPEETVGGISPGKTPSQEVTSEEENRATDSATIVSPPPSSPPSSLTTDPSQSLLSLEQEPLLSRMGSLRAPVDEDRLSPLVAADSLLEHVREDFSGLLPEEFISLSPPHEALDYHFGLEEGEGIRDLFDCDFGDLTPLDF

Turning to `CCc1cccc(CC)c1`, the compound was called inactive in [1], in assay [2], in assay [3], in assay [4], in [5] and in assay [6]. Further, the compound was called inactive in assay [7], in assay [8], in [9], in assay [10], in assay [11] and in assay [12]. Moreover, the outcome in assay [13], in assay [14], in assay [15], in [16], in assay [17] and in assay [18] was inactive. Further, the outcome in assay [19] and in assay [20] was inactive.

Regarding `CC1OC(=O)C(C)OC1=O` (stereo not given), the call in assay [1], in assay [2], in [3], in [4], in assay [5] and in assay [6] was inactive. The result in assay [7], in [8], in [9], in assay [10], in [11] and in assay [12] was inactive. Also, the call in assay [13], in [15], in assay [16], in assay [18], in assay [19] and in [20] was inactive. Moreover, the AC50 in [17] was 26.6 µM (active).

In the case of `CCC1(C)C(=O)N(Cl)C(=O)N1Cl` (stereo not given), the call in [1], in assay [2], in assay [3], in [5], in assay [6] and in assay [7] was inactive. For the same compound, the outcome in [8], in [10], in assay [11], in assay [12], in assay [13] and in [15] was inactive. Also, the outcome in [16], in assay [17] and in [18] was inactive. Besides, the half-maximal activity concentration (AC50) is 34.5 µM (active) in assay [4], 29.8 µM (active) in assay [9], 52.1 µM (active) in assay [19] and 61.4 µM (active) in [20].

As to `CC(C)(C)C1CCC(=O)CC1`, the compound was called inactive in assay [1], in assay [2], in assay [3], in assay [4], in [5] and in assay [6]. Besides, the result in [7], in assay [8], in [9], in assay [10], in assay [11] and in [12] was inactive. The outcome in [13], in assay [14], in assay [16], in assay [17], in [18] and in assay [20] was inactive.

On to `CCCCCCCCCCCCc1ccc(O)cc1`, for which the call in assay [1], in [2], in assay [3], in [4], in assay [5] and in [7] was inactive. In addition, the call in assay [8], in [9], in assay [10], in [11], in assay [12] and in [13] was inactive. The compound was called inactive in assay [14], in [15], in assay [16], in [17], in assay [18] and in assay [20]. Moreover, the AC50 in assay [6] is 0.146 µM (active).

On to `COC(C=C(C)CCC=C(C)C)OC`, for which the call in assay [1], in assay [2], in [3], in [4], in assay [5] and in assay [6] was inactive. The compound was called inactive in assay [7], in assay [8], in assay [9], in [10], in [11] and in [12]. Moreover, the call in [13], in [14], in assay [15], in assay [16], in [17] and in assay [18] was inactive. Besides, the compound was called inactive in assay [19] and in assay [20].

Turning to `CCCCCCOc1ccc(N)cc1`, the outcome in assay [1], in [2], in [3], in [4], in [5] and in assay [6] was inactive. In addition, the outcome in assay [7], in assay [8], in assay [9], in [10], in [11] and in assay [12] was inactive. Further, the call in assay [13], in assay [14], in assay [15], in assay [16], in assay [17] and in assay [18] was inactive. Moreover, the result in assay [19] and in assay [20] was inactive.
